Assay outcomes deposited in PubChem by The Scripps Research Institute Molecular Screening Center.
Only some compounds are listed: those with a hit (about 5.7% of all), similar ones and a draw of the others.
hgDAF12 agonist = H. glycines DAF-12 receptor agonists, primary screen, cell-based, luminescence, HEK293, GAL4 fusion, UAS-luciferase; 1.8% of 370,000 active; activation, % at 6.8 µM; HEK293 GAL4-hgDAF12 UAS-luciferase reporter, agonist luminescence; normalized to butyrate control; Nuclear hormone receptor DAF-12 (Heterodera glycines), GAL4 fusion;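 active means activation above a cutoff set at the mean of all screened compounds plus 3 SD, cut at about 10% in these data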;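 further: 0% = DMSO wells and 100% = sodium butyrate wells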
AHR activator = AHR activators, primary screen, cell-based, luminescence, luciferase reporter, human; Aryl hydrocarbon receptor (Homo sapiens), P35869; AID 2796, 2010; AHR-responsive luciferase reporter cells; 2.5% of 320,000 active; activation, % at 5 µM; in the data active means activation above about 47%;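 further: 0% = vehicle wells and 100% = reference agonist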
Target sequence (P35869 whole entry, looked up): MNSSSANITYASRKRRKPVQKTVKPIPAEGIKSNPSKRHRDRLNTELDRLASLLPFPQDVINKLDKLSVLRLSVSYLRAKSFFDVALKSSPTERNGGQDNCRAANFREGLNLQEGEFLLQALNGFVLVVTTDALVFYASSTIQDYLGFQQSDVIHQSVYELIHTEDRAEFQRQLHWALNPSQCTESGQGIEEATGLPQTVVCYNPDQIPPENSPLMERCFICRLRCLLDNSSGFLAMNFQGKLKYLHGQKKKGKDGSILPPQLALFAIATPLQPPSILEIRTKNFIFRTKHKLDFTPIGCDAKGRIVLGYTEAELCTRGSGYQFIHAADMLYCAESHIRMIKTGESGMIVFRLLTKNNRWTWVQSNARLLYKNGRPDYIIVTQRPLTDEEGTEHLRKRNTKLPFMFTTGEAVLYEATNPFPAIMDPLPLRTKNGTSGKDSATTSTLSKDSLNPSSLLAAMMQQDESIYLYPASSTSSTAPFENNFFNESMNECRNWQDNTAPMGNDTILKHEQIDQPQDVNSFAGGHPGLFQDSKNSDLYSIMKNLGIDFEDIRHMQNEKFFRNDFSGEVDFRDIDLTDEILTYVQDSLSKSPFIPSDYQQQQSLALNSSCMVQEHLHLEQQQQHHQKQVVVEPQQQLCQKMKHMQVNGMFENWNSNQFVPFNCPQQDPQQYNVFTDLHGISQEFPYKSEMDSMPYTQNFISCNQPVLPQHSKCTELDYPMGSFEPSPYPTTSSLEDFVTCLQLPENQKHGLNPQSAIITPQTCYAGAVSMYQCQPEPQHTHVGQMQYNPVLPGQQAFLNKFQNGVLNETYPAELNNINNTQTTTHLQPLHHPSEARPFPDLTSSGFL
hcDAF-12 act = H. contortus DAF-12 nuclear receptor activators, primary screen, cell-based, luminescence, HEK293, lit1-tk-luc reporter. HEK293 hcDAF-12 lit1-tk-luc reporter; 0% DMSO, 100% Δ7-dafachronic acid. activation, % at 6.8 µM. 1.4% of 370,000 active. AID 652067, 2013;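 active means activation above the mean of all tested compounds plus 3 SD, cut at about 5.5% in these data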;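 further: 100% = response to 3 µM Δ7-dafachronic acid high control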
DAX1 inh-1 = DAX1 (NR0B1) inhibitors on StAR promoter, primary screen, cell-based, luminescence, SF-1 (NR5A1), full-length DAX-1; HEK293T StAR-luciferase reporter, SF-1/DAX-1 repression relief; inhibition, % at 6.8 µM; 1.1% of 370,000 active;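 active means inhibition above the mean over all tested compounds plus 3 SD, cut at about 3.6% in these data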;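 further: 0% = DAX-1 cells with DMSO and 100% = cells lacking DAX-1 with DMSO; higher inhibition means more luminescence from relief of DAX-1 repression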
ssDAF-12 act = S. stercoralis DAF-12 nuclear receptor activators, primary screen, cell-based, luminescence, HEK293, GRIP1 co-expression, lit1-tk-luc; 1% of 370,000 active; HEK293 ssDAF-12/GRIP1 lit1-tk-luc reporter; % of 3 µM dafachronic acid response; activation, % at 6.8 µM; AID 652126, 2013; Nuclear hormone receptor DAF-12 (Strongyloides stercoralis);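 active means activation above the mean over all tested compounds plus 3 SD, cut at about 0.9% in these data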;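 further: 0% = DMSO-only wells and 100% = 3 µM delta7-dafachronic acid wells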
DAX1 inh-2 = DAX1 (NR0B1) inhibitors, primary screen, cell-based, HEK293, Gal4-DAX1, luciferase luminescence. 0.99% of 340,000 active. AID 504766, 2011. inhibition, % at 6.75 µM. Nuclear receptor subfamily 0 group B member 1 (Homo sapiens), P51843. HEK293 Gal4-DAX1 luciferase reporter;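 active means inhibition above the mean over all tested compounds plus 3 SD, cut at about 4.2% in these data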;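 further: 0% = DAX1-transfected cells with DMSO and 100% = empty-vector control cells with DMSO; inhibition shows as a rise in luminescence from relieved DAX1 repression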
Numbers without * were called inactive; · = no result shown.

SMILES | hgDAF12 agonist | AHR activator | hcDAF-12 act | DAX1 inh-1 | ssDAF-12 act | DAX1 inh-2
CC1CN(CC(=O)Nc2nc3ccccc3s2)CC(C)O1 (stereo not drawn) | 7 | 20 | 3 | 0 | 0 | 1
CCOc1ccc(N2C(=O)CC(N(CCc3ccc(OC)c(OC)c3)C(=O)/C=C/C(=O)O)C2=O)cc1 (stereo not drawn) | 1 | 1 | -3 | 1 | -1 | 1
COc1c(Cl)cc(-c2noc(C)c2C(=O)NCc2ccc3c(c2)OCO3)cc1Cl | 1 | 1 | -1 | -1 | -1 | 4.3*
NS(=O)(=O)c1ccc(N=Nc2c(O)c(C(=O)O)cc3ccccc23)cc1 | -3 | 6 | 1 | -1 | -1 | 0
O=C(NNc1nc2ccccc2s1)Nc1ccc(F)cc1 | 10 | 75* | 5 | 1 | 0 | 6.0*
COc1ccc(-c2nnc(OCc3ccccc3)c3ccccc23)cc1 | 1 | 56* | 2 | -1 | 0 | -1
Cc1ccc(N2C(=O)C3C(C2=O)C(C(=O)c2ccc(Cl)cc2)N2CCCC32)cc1 (stereo not drawn) | 0 | 11 | -1 | 0 | -1 | 1
CN(C)C(=O)c1ccc(-c2n[nH]c(=O)c3ccccc23)cc1 | -1 | 3 | 0 | 1 | -2 | 4.8*
Cc1cc2nc3c(c(C(F)(F)F)n2n1)CCCC3 | 0 | 1 | -1 | 0 | -1 | 6.3*
Cc1nc(/C=C/c2ccccc2)[nH]c(=O)c1-c1ccccc1 | 12* | 0 | 5 | 2 | 0 | 3
CC(=O)Nc1cc(C(=O)OCC(=O)c2ccccc2)ccc1C | 12* | 9 | 7.0* | 4 | 0 | 0
O=C(NCC1COc2ccccc2O1)C1CCCN(S(=O)(=O)c2cnc[nH]2)C1 (stereo not drawn) | 0 | -1 | -1 | 0 | -1 | 0
O=C(CN(C(=O)CCC(=O)Nc1nccs1)c1ccccc1F)NCc1ccccc1 | -2 | 2 | 0 | 0 | -1 | -1
C=CCNC(=O)c1ccc(CSc2nc3ccccc3s2)cc1 | 1 | 36 | 5.7* | -3 | 0 | 0
Clc1ccc(SCc2cn3ccccc3n2)cc1 | 12* | -3 | 2 | 1 | -1 | 2
CCCCOc1ccc(-c2nc(-c3cccnc3)no2)cc1 | 6 | 9 | 0 | 1 | -1 | 1
O=C(NCCN1CCOCC1)c1cccc(NS(=O)(=O)c2ccc(Br)cc2)c1 | -2 | 1 | 1 | -1 | -1 | 1
C=CCc1c(C)nc(-c2ccccc2)nc1N/N=C/c1ccncc1 | 2 | 61* | 0 | 1 | -1 | 0
CCCNC(=O)C(=O)NCCC1=CCCCC1 | 2 | 3 | -2 | 0 | -1 | 0
Cc1cccc(N2C(=O)c3cccc(Oc4ccc(Cl)cc4)c3C2=O)c1 | 4 | 0 | -2 | 0 | -1 | 5.2*
C/C(=N\OCc1ccc(C#N)cc1)c1ccccc1 | 11* | -3 | 1 | 0 | -1 | 4
CC1=C/C(=N\NC(=S)Nc2cccnc2)CC(C)(C)C1 | -4 | · | -1 | -2 | -1 | -2
COc1ccccc1S(=O)(=O)Cc1ccc(C(=O)N2CCN(c3ccccn3)CC2)o1 | · | 66* | · | · | · | -2
Cc1cc(Nc2ccc(F)cc2F)n2ncnc2n1 | 1 | 0 | -1 | 0 | -1 | 4.9*
O=C(NCCCN1CCOCC1)c1ccc2nc(Cc3ccccc3F)oc2c1 | 1 | · | -1 | 4.2* | -1 | 0
SMILES | hgDAF12 agonist | AHR activator | hcDAF-12 act | DAX1 inh-1 | ssDAF-12 act | DAX1 inh-2
COc1cccc(-c2nnc(SCC(=O)Nc3cc(C)ccc3OC)n2N)c1 | -1 | 1 | 3 | -1 | -1 | 0
CC(C)c1cc(C(=O)N/N=C/c2c[nH]c3ccccc23)n[nH]1 | 2 | 20 | 2 | 0 | -1 | 4.7*
Cc1c(Cl)c([N+](=O)[O-])nn1Cc1ccc(C(=O)N/N=C\c2cccc(Br)c2)o1 | 0 | 55* | -1 | 0 | -1 | -2
Cc1cccc(NC(=O)COc2ccc3c(c2)CCC3)n1 | 6 | · | 2 | 3.8* | -1 | 1
O=C(C1=C[C@@H]2[C@H]3C(=O)N(c4ccc(Cl)cc4)C(=O)[C@H]3[C@@H](C(=O)c3ccc(Cl)cc3)N2C=C1)c1ccccc1 | 2 | 50* | 0 | 0 | 0 | -1
O=C(Nc1nc(-c2ccc(Cl)s2)cs1)c1cccs1 | 10 | 71* | 2 | 0 | -1 | -1
CCc1ccc(C(=O)NC2CCCCC2)s1 | 11* | 9 | 3 | 3 | 1 | 1
Cc1cc2ccccc2n1CCNC(=O)c1cccs1 | 9 | 14 | 6 | 2 | 1.6* | 0
COc1ccc(CCNC(=O)CC2C(=O)NCCN2CC(C)(C)C)cc1 (stereo not drawn) | 1 | -1 | 0 | 0 | 0 | -1
Cc1nc(SCc2nc3ccc([N+](=O)[O-])cc3[nH]2)c2oc3ccccc3c2n1 | -3 | 8 | -2 | 0 | -1 | -1
Cc1cc(C(=O)Nc2nc3c(s2)CCCC3)cs1 | 9 | 20 | 6.0* | 3 | 0 | -1
CCCn1c(=O)c(C(=O)Nc2cccc(C)c2)c(O)c2ccccc21 | 1 | · | 1 | 0 | 0 | -1
C[C@@H]1CNC(=O)c2c(C(=O)N3CCN(c4ccccc4)CC3)ncn21 | -3 | · | -2 | 0 | -1 | ·
Cc1ccc(CC(=O)Nc2cccc(C)n2)cc1 | 5 | 3 | 3 | 2 | 1.9* | 2
CCCC1=Nc2cc(C(=O)N3CCN(c4ccccn4)CC3)ccc2Sc2ccc(C)cc21 | -2 | 6 | 2 | 0 | -1 | 0
CC1=Nc2cc([N+](=O)[O-])ccc2NC(C)(C)C1 | 12* | 3 | 2 | 0 | -2 | 4.8*
COCC(C)NC(=O)c1nn(Cc2ccccc2)c(=O)c2ccccc12 (stereo not drawn) | -2 | -2 | -2 | 0 | -2 | 0
COc1ccc(OC)c(-c2nnc(SCC(=O)N3CCOCC3)o2)c1 | -1 | 24 | -1 | 1 | -1 | 0
COC(=O)c1c(/N=C/N(C)C)sc2c1CCN(c1ncc(C(F)(F)F)cc1Cl)C2 | -2 | 72* | 0 | -1 | -1 | 0
COCCN(Cc1ccc(OC)cc1)c1c(C)nc2ccc(C(=O)NCCc3c[nH]c4ccccc34)cn12 | -2 | · | -1 | 0 | -1 | ·
CCN1CCN(C(=O)CN2C(=O)c3ccccc3S2(=O)=O)CC1 | 3 | 6 | 1 | 3.8* | -1 | 3
